Consider eight compounds from PubChem BioAssay (NCI).

Each structure is given as a SMILES string. About 83,000 compounds went through this panel and 20% of them were active in at least one assay; those are over-represented in the sample as a whole.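 96-well plates, one dose, 48 hours. Percent growth reported; active if below 10.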 Values without a mark were called inactive. Activity calls are given as the source filed them.

Test systems include EKVX NSCLC; SN12C renal; UO-31 renal; ACHN renal; A498 renal; CCRF-CEM leukemia; MOLT-4 leukemia; SR leukemia; RPMI-8226 leukemia; OVCAR-8 ovarian; OVCAR-5 ovarian; OVCAR-4 ovarian; SK-OV-3 ovarian; OVCAR-3 ovarian; NCI/ADR-RES ovarian; TK-10 renal; CAKI-1 renal; IGROV1 ovarian; HS 578T breast.
Common to all, as to assay: NCI-60 one-dose screen, 48 h (100 = growth as untreated, 0 = no growth, -100 = all killed)
Conditions in all cases: 10 µM unless noted

On to `Cc1sc2nc(NCCc3cccs3)[nH]c(=O)c2c1C`, for which the growth in the assay on EKVX NSCLC was 85.5%; in the assay on SN12C renal it was 87.7%; with UO-31 renal, 90%; in the assay with ACHN renal it was 96.1%; with A498 renal it was 70.7%; in the assay on CCRF-CEM leukemia, 81.9%. Moreover, the growth in the assay with MOLT-4 leukemia was 75.3%; with SR leukemia, 72.1%; in the assay with RPMI-8226 leukemia it was 86.7%; in the assay with OVCAR-8 ovarian it was 87.4%; with OVCAR-5 ovarian, 97.8%; in the assay with OVCAR-4 ovarian, 95.6%. Also, the growth is 79% in the assay with SK-OV-3 ovarian, 106% with OVCAR-3 ovarian and 85.2% in the assay on NCI/ADR-RES ovarian.
`Cc1sc2nc3c4ccccc4c(NCCCN(C)C)nn3c(=O)c2c1C`: the growth in the assay on SN12C renal was 53.4%; in the assay with UO-31 renal it was -91.9% (active); in the assay with TK-10 renal, 78%; with ACHN renal it was 53.5%; in the assay with CAKI-1 renal, 84.4%; with A498 renal, 51.8%. Also, the growth in the assay with CCRF-CEM leukemia is -27.9% (active); with MOLT-4 leukemia, -44.9% (active); in the assay on RPMI-8226 leukemia, -56.4% (active); with OVCAR-5 ovarian it was 71%; in the assay on OVCAR-4 ovarian, 65.8%; with SK-OV-3 ovarian it was 65.7%. The growth in the assay with IGROV1 ovarian is 23.4%; with OVCAR-3 ovarian it was 59.2%; in the assay with HS 578T breast, 71.6%; in the assay on NCI/ADR-RES ovarian, 66.8%.
Turning to `Cc1[nH]ccc2cc3nc4ccccc4c3cc12`, the growth in the assay on EKVX NSCLC is 30.7%; in the assay with SN12C renal, 27.8%; in the assay on ACHN renal, 15.4%; with CAKI-1 renal, 52%; with A498 renal, 4.99% (active); in the assay with CCRF-CEM leukemia, 17.1%. The growth in the assay with MOLT-4 leukemia was 8.62% (active); in the assay with SR leukemia, 3.33% (active); in the assay with RPMI-8226 leukemia, 15.9%; in the assay with OVCAR-8 ovarian, 20.6%; in the assay with OVCAR-5 ovarian it was 42%; in the assay with OVCAR-4 ovarian, 38.4%. Moreover, the growth with SK-OV-3 ovarian is 34.7%; in the assay on IGROV1 ovarian it was 23.6%; in the assay on OVCAR-3 ovarian, 41.6%; with HS 578T breast, 55.3%; in the assay with NCI/ADR-RES ovarian it was 24.9%.
Consider `CC(=O)Nc1c(Cl)cc2c(c1Cl)Cc1cc([N+](=O)[O-])ccc1-2`, for which the growth in the assay on EKVX NSCLC was 42.2%; in the assay with SN12C renal it was 97.1%; in the assay on UO-31 renal, 86.3%; in the assay with ACHN renal, 79.5%; in the assay with A498 renal, 88.8%; in the assay on CCRF-CEM leukemia, 57.2%. Moreover, the growth is 85% in the assay with MOLT-4 leukemia; 70% with SR leukemia; 77.7% with OVCAR-8 ovarian; 117% with OVCAR-5 ovarian; 81.2% in the assay on OVCAR-4 ovarian; 84.4% with SK-OV-3 ovarian. The growth with IGROV1 ovarian is 117%; in the assay on OVCAR-3 ovarian it was 72%; in the assay with HS 578T breast, 34.6%; in the assay with NCI/ADR-RES ovarian it was 94.8%.
Take `O=C(Nc1cccc(-n2cc(-c3ccncc3)c(-c3cc(O)cc(Cl)c3)n2)c1)Nc1ccc(Cl)c(Cl)c1`: the growth is 14.9% in the assay with SN12C renal; -41.3% (active) in the assay with UO-31 renal; 6.85% (active) with ACHN renal; 5.31% (active) in the assay with CAKI-1 renal; -2.98% (active) in the assay on A498 renal; 4.11% (active) in the assay on CCRF-CEM leukemia. The growth is -27.1% (active) with MOLT-4 leukemia; -21.4% (active) with SR leukemia; -15.3% (active) with RPMI-8226 leukemia; -14.8% (active) in the assay with OVCAR-8 ovarian; -2.26% (active) in the assay with OVCAR-5 ovarian; 10.7% in the assay on OVCAR-4 ovarian. The growth in the assay on SK-OV-3 ovarian was 13.2%; with IGROV1 ovarian it was 26%; with OVCAR-3 ovarian, -47.4% (active); with HS 578T breast it was -6.42% (active); in the assay with NCI/ADR-RES ovarian it was 12.8%.
Turning to `COc1ccc(C(=O)/C=C/c2cccc(Nc3ccnc4cc(Cl)ccc34)c2)cc1`, the growth with EKVX NSCLC is 50.9%; in the assay on SN12C renal, 25.7%; in the assay on TK-10 renal it was -11% (active); in the assay with ACHN renal it was 29.6%; in the assay with A498 renal it was 39.7%; with CCRF-CEM leukemia, 37.2%. Also, the growth is 42.3% with MOLT-4 leukemia; 0.362% (active) in the assay on SR leukemia; 35.3% in the assay on RPMI-8226 leukemia; 10.2% with OVCAR-8 ovarian; 39.3% in the assay on OVCAR-5 ovarian; 64% with SK-OV-3 ovarian. Further, the growth with IGROV1 ovarian is 30.2%; in the assay with OVCAR-3 ovarian, 23.9%.
On to `O=C(Nc1nc2c(C(F)(F)F)cccc2s1)c1cc(Cl)ccc1O`, for which the growth is 11.1% with EKVX NSCLC; -4.79% (active) in the assay with SN12C renal; -10.9% (active) in the assay with UO-31 renal; 5.28% (active) in the assay on ACHN renal; -36.9% (active) with A498 renal; 10.7% in the assay with CCRF-CEM leukemia. For the same compound, the growth with MOLT-4 leukemia was -8.05% (active); in the assay on SR leukemia, 7.18% (active); in the assay on RPMI-8226 leukemia it was -22.7% (active); in the assay on OVCAR-8 ovarian, 6.2% (active); in the assay with OVCAR-5 ovarian, 29.3%; with OVCAR-4 ovarian it was 21.8%. Also, the growth with SK-OV-3 ovarian was -8.89% (active); in the assay on IGROV1 ovarian it was 24.2%; in the assay on OVCAR-3 ovarian, 10.1%; in the assay with NCI/ADR-RES ovarian, 1.26% (active).
On to `OCCCc1n(Cc2ccc3ccccc3c2)c2ccccc2[n+]1Cc1ccc2ccccc2c1`, for which the growth was 47.6% in the assay on EKVX NSCLC; 8.7% (active) in the assay on SN12C renal; 37.5% in the assay on TK-10 renal; 81.6% in the assay with ACHN renal; 46% in the assay on A498 renal; 30.8% in the assay on CCRF-CEM leukemia. The growth in the assay on MOLT-4 leukemia was 19.7%; with SR leukemia, -30.9% (active); in the assay with RPMI-8226 leukemia, 2.19% (active); in the assay with OVCAR-8 ovarian, 15.2%; in the assay on OVCAR-5 ovarian, 31%; with OVCAR-4 ovarian, 22.3%. In addition, the growth is 62.2% in the assay on SK-OV-3 ovarian, -42.2% (active) with IGROV1 ovarian and 90.5% with NCI/ADR-RES ovarian.
